Reference: PubChem BioAssay (Tox21)
Records with an inconclusive call do not appear. The source made the active and inactive calls. Unless noted, the call rests on the fitted dose curve; in most records, active means well fitted curve in the direction sought with a large enough effect in the repeat runs; inconclusive means weak or mixed curves; inactive means no such curve, though single readings can be large; an effect the other way counts as inactive or inconclusive.

How the values were obtained:
[1] = biological target: Luciferin 4-monooxygenase (Photinus pyralis) (UniProt P08659); test: qHTS assay to identify small molecule inhibitors of firefly luciferase (AID 1224835); further: series mostly up to about 120 µM; nearly all actives have a fitted effect of over 25% in size
Chain of Luciferin 4-monooxygenase (Photinus pyralis) (P08659 whole entry, looked up): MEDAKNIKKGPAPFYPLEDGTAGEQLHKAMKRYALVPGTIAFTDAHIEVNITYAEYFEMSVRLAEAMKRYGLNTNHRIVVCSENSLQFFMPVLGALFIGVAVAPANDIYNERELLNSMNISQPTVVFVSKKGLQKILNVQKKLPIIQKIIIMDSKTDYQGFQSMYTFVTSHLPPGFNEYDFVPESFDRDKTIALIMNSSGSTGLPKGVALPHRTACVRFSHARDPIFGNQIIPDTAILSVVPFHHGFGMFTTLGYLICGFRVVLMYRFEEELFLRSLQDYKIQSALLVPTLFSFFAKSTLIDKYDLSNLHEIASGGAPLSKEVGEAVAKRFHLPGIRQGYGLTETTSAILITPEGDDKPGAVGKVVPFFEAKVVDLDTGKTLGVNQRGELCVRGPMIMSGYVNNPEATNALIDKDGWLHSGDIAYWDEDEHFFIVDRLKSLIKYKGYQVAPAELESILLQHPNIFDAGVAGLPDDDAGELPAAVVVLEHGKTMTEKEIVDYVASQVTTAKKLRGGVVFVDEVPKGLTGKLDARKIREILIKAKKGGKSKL
Method in brief: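 Biochemical qHTS: compounds run as interplate titrations against purified firefly enzyme, with D-luciferin and ATP each at its KM concentration. Light output recorded by CCD imaging.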

[2] = qHTS assay to identify small molecule agonists of the constitutive androstane receptor (CAR) signaling pathway - cell viability counter screen (AID 1224836); further: series mostly up to about 92 µM; nearly all actives have a fitted effect of over 45% in size
Method in brief: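 23 h treatment, 37 C, 5% CO2. Cell line: HepG2 stably expressing hCAR with a CYP2B6-2.2kb construct. Co-treatment: PK11195, 0.75 uM final. Read-out: CellTiter-Fluor fluorescence intensity.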

[3] = qHTS assay to identify small molecule antagonists of the constitutive androstane receptor (CAR) signaling pathway - cell viability counter screen (AID 1224837); further: series mostly up to about 92 µM; nearly all actives have a fitted effect of over 45% in size
Method in brief: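 To flag cytotoxic false antagonists, HepG2 hCAR/CYP2B6-2.2kb cells were treated 23 hr with 15-concentration compound series and 50 nM CITCO at 37 C/5% CO2; CellTiter-Fluor fluorescence was the measured end point.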

[4] = biological target: Nuclear receptor subfamily 1 group I member 3 (Homo sapiens) (UniProt Q14994); test: qHTS assay to identify small molecule agonists of the constitutive androstane receptor (CAR) signaling pathway (AID 1224839);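 further: HepG2 cells stably carrying human CAR and a CYP2B6 luciferase reporter; series mostly up to about 92 µM; nearly all actives have a fitted effect of over 15% in size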
Chain of Nuclear receptor subfamily 1 group I member 3 (Homo sapiens) (Q14994 whole entry, looked up): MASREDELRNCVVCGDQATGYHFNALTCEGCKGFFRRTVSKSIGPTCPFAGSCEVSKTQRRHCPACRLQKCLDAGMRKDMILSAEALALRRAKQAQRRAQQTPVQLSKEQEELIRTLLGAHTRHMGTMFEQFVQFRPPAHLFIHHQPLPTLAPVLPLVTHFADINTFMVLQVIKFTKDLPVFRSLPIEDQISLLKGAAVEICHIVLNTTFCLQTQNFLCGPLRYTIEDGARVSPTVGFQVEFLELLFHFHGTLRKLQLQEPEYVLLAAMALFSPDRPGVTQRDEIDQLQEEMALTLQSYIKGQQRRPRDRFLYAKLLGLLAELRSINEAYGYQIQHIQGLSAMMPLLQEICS
Method in brief: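 Compounds tested at 15 concentrations on HepG2 cells stably harbouring hCAR and CYP2B6-2.2kb reporter constructs, co-treated with PK11195 (0.75 uM final), 24 h at 37 C; luminescent reporter signal quantified.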

[5] = qHTS assay to identify small molecule antagonists of the estrogen related receptor signaling pathway with the pleiotropic PPARgamma coactivator (PGC) from Tox21 10K library - cell viability counter screen (AID 1224840; active means well fitted cell-killing curve with a large enough effect in the repeat runs, not every such curve was filed as active; further: nearly all actives have a fitted effect of over 40% in size)
Method in brief: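 Seeded PGC/ERR cells (2,000/well, 6 h, 37 C/5% CO2) get compound by pin tool; 17.5 h incubation at 37 C; CellTiter-Fluor added, 30 min, fluorescence measured.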

[6] = qHTS assay to identify small molecule antagonists of the estrogen related receptor signaling pathway with the pleiotropic PPARgamma coactivator (PGC) from Tox21 10K library (AID 1224841; call rule not given here; further: series mostly up to about 92 µM; actives are mostly falling curves and most rising ones were filed inactive; nearly all actives have a fitted effect of over 50% in size)
Method in brief: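 Test chemicals dissolved in DMSO were applied to pre-incubated (6 h) PGC/ERR cells at 2,000 cells/well for an 18 h, 37 C treatment; reporter luminescence was then read using One-Glo.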

[7] = qHTS assay to identify small molecule agonists of the estrogen related receptor signaling pathway with the pleiotropic PPARgamma coactivator (PGC) from Tox21 10K library (AID 1224842); further: nearly all actives have a fitted effect of over 15% in size
Method in brief: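 PGC/ERR reporter cell line, 2,000 cells per well, incubated 6 h at 37 C before 23 nL compound in DMSO was added. After 18 h at 37 C, One-Glo luminescence read following 30 min at room temperature.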

[8] = biological target: Thyrotropin receptor (Homo sapiens) (UniProt P16473); test: qHTS assay to identify small molecule agonists of the thyroid stimulating hormone receptor (TSHR) signaling pathway (AID 1224843; calls by dose curve; further: nearly all actives have a fitted effect of over 45% in size)
Chain of Thyrotropin receptor (Homo sapiens) (P16473 whole entry, looked up): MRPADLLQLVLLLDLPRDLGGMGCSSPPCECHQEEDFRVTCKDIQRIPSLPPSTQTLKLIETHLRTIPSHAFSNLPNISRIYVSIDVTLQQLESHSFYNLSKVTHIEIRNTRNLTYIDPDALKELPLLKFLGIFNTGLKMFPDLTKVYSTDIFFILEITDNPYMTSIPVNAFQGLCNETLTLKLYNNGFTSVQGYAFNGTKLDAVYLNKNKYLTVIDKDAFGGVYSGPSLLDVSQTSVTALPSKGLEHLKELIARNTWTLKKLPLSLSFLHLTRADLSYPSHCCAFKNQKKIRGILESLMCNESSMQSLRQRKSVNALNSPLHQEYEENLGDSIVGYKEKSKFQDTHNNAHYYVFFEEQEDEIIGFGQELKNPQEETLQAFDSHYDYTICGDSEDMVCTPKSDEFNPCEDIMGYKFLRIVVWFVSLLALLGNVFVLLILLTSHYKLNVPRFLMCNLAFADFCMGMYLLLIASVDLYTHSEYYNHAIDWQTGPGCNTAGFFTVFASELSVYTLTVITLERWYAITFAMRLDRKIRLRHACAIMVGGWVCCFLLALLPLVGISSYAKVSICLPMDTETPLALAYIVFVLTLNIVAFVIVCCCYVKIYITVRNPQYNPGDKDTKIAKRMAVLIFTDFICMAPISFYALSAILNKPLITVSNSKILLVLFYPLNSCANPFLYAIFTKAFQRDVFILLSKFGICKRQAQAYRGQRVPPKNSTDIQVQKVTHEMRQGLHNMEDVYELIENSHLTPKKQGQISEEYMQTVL
Method in brief: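 HEK293/TSHR, 800 cells/well; cpd 30 min RT; add cAMP-d2 + anti-cAMP-cryptate, 1 h RT; fluorescence read on plate reader. 15-pt titration, n=3.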

[9] = qHTS assay to identify small molecule agonists of the hypoxia (HIF-1) signaling pathway - cell viability counter screen (AID 1224844; calls by dose curve; further: nearly all actives have a fitted effect of over 50% in size)
Method in brief: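 HRE-bla ME-180; 0.5% dFBS; cpd 17 h, 37C, 5% CO2; CellTiter-Glo lum., 30 min RT, post-FRET read, same wells.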

[10] = biological target: Nuclear receptor subfamily 1 group I member 3 (Homo sapiens) (UniProt Q14994); test: qHTS assay to identify small molecule antagonists of the constitutive androstane receptor (CAR) signaling pathway (AID 1224838);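 further: HepG2 cells stably expressing hCAR with CYP2B6 luciferase reporter stimulated by CITCO; nearly all actives have a fitted effect of over 40% in size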
Method in brief: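 Human hepatoma HepG2 cells expressing hCAR and a CYP2B6 promoter (2.2 kb) luciferase construct; compound titration (15 points) with 50 nM CITCO final, 24 h at 37 C/5% CO2; luminescence via ONE-Glo after 30 min at room temperature.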

Measured: Potency

O=C(O)C1CCC(C(=O)O)CC1 (configuration not stated)
not listed: [10]
inactive: all other assays above

O=c1c2ccccc2nnn1CCl
inactive: [1] | [2] | [3] | [10] | [8] | [9]

CC(C)c1ccc2c(C(C)C)cc(C(C)C)c(S(=O)(=O)O)c2c1
inactive: [1] | [2] | [3] | [5] | [8]

CCCCCCCCCCCCCCC1CO1 (configuration not stated)
inactive: [1] | [2] | [3] | [5] | [8] | [9]

O=C(NN1CCCC1)NS(=O)(=O)c1ccc(Cl)cc1
not listed: [3] | [10]
inactive: all other assays above

CCOc1ccc(NC(=O)CC(C)=O)cc1
not listed: [3] | [7] | [8]
inactive: all other assays above

CN1CCC(OC(c2ccccc2)c2ccccc2)CC1
inactive: [1] | [2] | [10] | [5] | [8] | [9]
